This is an account of results in PubChem BioAssay.

The source made the active and inactive calls.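 The calls were made as follows: active = compounds whose cell count with miR-34 switched on is under 0.7 times the count with it off; inactive = the rest.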

A short description of the experiment: viability loss with induced miR-34 in A549 – imaging, A549 dox-inducible miR-34, nuclei and caspase counts, primary screen (AID 1347080). Also: test concentration not given here. As to conditions: A549 miR-34 inducible, Hoechst nuclei count, 48 h.
Setting [1] is: stronger effect = lower value, cell number ratio, induced over uninduced.
The mark [2] stands for this setting: measured here: relative caspase fold change +Dox/-Dox.
Setting [3] is: measured here: total cells with miR-34 induction, stronger effect = lower value.
Setting [4] is: measured here: total cells without miR-34 induction.

With `CCCCCCCC/C=C\CCCCCCCC(=O)NCC(=O)O`, the fold change by setting is: under setting [1], 1.05 (inactive); under setting [2], 0.739. Moreover, the cell count reads like this: under setting [3], 6150; under setting [4], 5840.

Turning to `C#C[C@]1(O)CC[C@H]2[C@@H]3CCC4=CC(=O)CCC4[C@H]3CC[C@@]21CC` (stereo partly specified), the fold change is, setting by setting: under setting [1], 0.961 (inactive); under setting [2], 0.754. The compound further showed a cell count under setting [3] of 6080 and a cell count under setting [4] of 6330.

Consider `CCCCCC(=O)CC[C@H]1C=CC(=O)[C@@H]1C/C=C\CCCC(=O)O`, for which the fold change is 0.899 (inactive) under setting [1] and 1.77 under setting [2]. Further, the cell count was 5230 under setting [3] and 5820 under setting [4].

Take `CCCCC(C)(C)[C@H](O)/C=C/[C@@H]1[C@@H](C/C=C\CCCC(=O)O)[C@@H](O)C[C@H]1O`: the fold change is 0.98 (inactive) under setting [1] and 1.24 under setting [2]. The cell count by setting is: under setting [3], 5690; under setting [4], 5800.

For `CC(Sc1nc2ccccc2[nH]1)C(=O)N/N=C/c1cc(Br)ccc1O` (stereo unspecified), the fold change is, setting by setting: under setting [1], 1.01 (inactive); under setting [2], 1.43. Also, the cell count is 6060 under setting [3] and 6010 under setting [4].

Regarding `COc1ccc(/C=C/c2cc(Cl)cc(Cl)c2)cc1`, the fold change was 1.04 (inactive) under setting [1] and 0.753 under setting [2]. In addition, the cell count under setting [3] came to 5410 and the cell count under setting [4] was 5220.

`CCCCCCCOC(=O)Cc1c(C)n(C(=O)c2ccc(Cl)cc2)c2ccc(OC)cc12`: the fold change was 0.949 (inactive) under setting [1] and 0.801 under setting [2]. Moreover, the cell count runs as follows: under setting [3], 6160; under setting [4], 6490.

Take `CCCCCCCCCCCCCCCC(=O)SCCOP(=O)([O-])OCC[N+](C)(C)C`: the fold change under setting [1] is 1.04 (inactive) and the fold change under setting [2] is 0.949. Also, the cell count is 6100 under setting [3] and 5890 under setting [4].

Turning to `COc1cc2c3cc1Oc1c(OC)c(OC)cc4c1[C@@H](Cc1ccc(OC(=O)c5ccc([N+](=O)[O-])cc5)c(c1)Oc1ccc(cc1)C[C@@H]3N(C)CC2)N(C)CC4`, the fold change under setting [1] was 1.06 (inactive) and the fold change under setting [2] worked out at 0.897. This compound had a cell count under setting [3] of 2050 and a cell count under setting [4] of 1940.

Regarding `O=P(O)(O)O[C@H]1[C@@H](O)[C@H](O)[C@@H](OP(=O)(O)O)[C@H](OP(=O)(O)O)[C@H]1O`, the fold change was 0.877 (inactive) under setting [1] and 1.8 under setting [2]. For the same compound, the cell count was 5820 under setting [3] and 6630 under setting [4].

Consider `CC(=O)OC1=C(C)NC(C)=C(OC(C)=O)C1c1ccccc1[N+](=O)[O-]`, for which the fold change runs as follows: under setting [1], 0.849 (inactive); under setting [2], 1.01. The cell count under setting [3] worked out at 3570 and the cell count under setting [4] is 4210.

With `CCCCCCCC/C=C\CCCCCCCC(=O)NCC`, the fold change runs as follows: under setting [1], 1.03 (inactive); under setting [2], 0.997. Also, the cell count was determined as 6050 under setting [3] and 5880 under setting [4].

In the case of `CCCCCCCC(=O)CC[C@@H]1[C@@H](C/C=C\CCCC(=O)OC(C)C)[C@@H](O)C[C@H]1O`, the fold change by setting is: under setting [1], 0.954 (inactive); under setting [2], 1.15. For the same compound, the cell count by setting is: under setting [3], 5890; under setting [4], 6180.

On to `CCN(CC)C(=O)CCC/C=C\C[C@@H]1[C@@H](/C=C/[C@@H](O)CCc2ccccc2)[C@H](O)C[C@@H]1O`, for which the fold change under setting [1] is 0.995 (inactive) and the fold change under setting [2] worked out at 1.45. For the same compound, the cell count was 5990 under setting [3] and 6020 under setting [4].

Consider `O=C(O)/C=C/CCCCCCCCC(=O)O`, for which the fold change runs as follows: under setting [1], 0.99 (inactive); under setting [2], 1.16. Also, the cell count amounted to 5830 under setting [3] and 5890 under setting [4].

Take `CCCCCCCCCCCCCCCC(=O)OC[C@H](COP(=O)([O-])OCC[N+](C)(C)C)OC(=O)CCCCCCCC(=O)O`: the fold change runs as follows: under setting [1], 0.924 (inactive); under setting [2], 0.678. Besides, the cell count under setting [3] was 5760 and the cell count under setting [4] worked out at 6240.

On to `CCCCC1C(=O)CC[C@H]2[C@@H]1CC(=O)[C@@H]2CCCCCCC(=O)O` (stereo partly specified), for which the fold change runs as follows: under setting [1], 0.957 (inactive); under setting [2], 0.967. Also, the cell count was determined as 5230 under setting [3] and 5460 under setting [4].

As for `CCCCCCCCCC(=O)N[C@@H](Cc1c[nH]c2ccccc12)C(=O)N[C@@H](CC(N)=O)C(=O)N[C@@H](CC(=O)O)C(=O)N[C@@H]1C(=O)NCC(=O)N[C@@H](CCCN)C(=O)N[C@@H](CC(=O)O)C(=O)N[C@H](C)C(=O)N[C@@H](CC(=O)O)C(=O)NCC(=O)N[C@H](CO)C(=O)NC([C@@H](C)CC(=O)O)C(=O)N[C@@H](CC(=O)c2ccccc2N)C(=O)OC1C` (stereo partly specified), the fold change is 0.953 (inactive) under setting [1] and 0.725 under setting [2]. Besides, the cell count was 8550 under setting [3] and 8980 under setting [4].

Turning to `O=C(CCCCCc1ccccc1)c1nc2ncccc2o1`, the fold change is, setting by setting: under setting [1], 1.06 (inactive); under setting [2], 0.866. The cell count is, setting by setting: under setting [3], 5480; under setting [4], 5190.

Regarding `O=C(CCC/C=C\C[C@H]1C(=O)C[C@@H](O)[C@@H]1/C=C/[C@@H](O)CCc1ccccc1)NC(CO)CO`, the fold change is, setting by setting: under setting [1], 0.931 (inactive); under setting [2], 0.89. Also, the cell count stood at 5500 under setting [3] and 5910 under setting [4].

As for `CCCCC[C@H](O)/C=C/[C@@H]1[C@@H](CCCCCCC(=O)O)[C@H](O)C[C@H]1O`, the fold change was 0.962 (inactive) under setting [1] and 1.22 under setting [2]. Besides, the cell count reads like this: under setting [3], 6020; under setting [4], 6250.

For `CCCCCC#CCC#CCCCCCCCC(=O)O`, the fold change by setting is: under setting [1], 0.999 (inactive); under setting [2], 0.839. For the same compound, the cell count was 6260 under setting [3] and 6270 under setting [4].

As to `CCCC[C@H](CCC(=O)O)NC(=O)CCCCCCc1ccccc1`, the fold change is, setting by setting: under setting [1], 0.993 (inactive); under setting [2], 1.71. For the same compound, the cell count runs as follows: under setting [3], 6520; under setting [4], 6570.

For `CCCCC/C=C/C=C1/C(=O)C[C@H](O)[C@@H]1C/C=C\CCCC(=O)O`, the fold change reads like this: under setting [1], 1.04 (inactive); under setting [2], 1.03. Moreover, the cell count worked out at 6090 under setting [3] and 5880 under setting [4].

For `C=C1C[C@H](O)[C@H](C/C=C\CCCC(=O)O)[C@H]1/C=C/C(=O)CCCCC`, the fold change by setting is: under setting [1], 1.11 (inactive); under setting [2], 1.24. Also, the cell count by setting is: under setting [3], 5720; under setting [4], 5160.

In the case of `CCCCCCCCCCCCCCCCC(=O)NCCO`, the fold change runs as follows: under setting [1], 1.04 (inactive); under setting [2], 0.673. Moreover, the cell count reads like this: under setting [3], 6030; under setting [4], 5800.

Consider `O=C(O)COc1ccc(C(=O)c2cccs2)c(Cl)c1Cl`, for which the fold change by setting is: under setting [1], 0.964 (inactive); under setting [2], 0.701. Further, the cell count amounted to 5800 under setting [3] and 6010 under setting [4].

For the compound `C/C=C/C(=O)O[C@H](COCCCCCCCCCCCCCCCC)COP(=O)([O-])OCC[N+](C)(C)C`, the fold change under setting [1] is 0.851 (inactive) and the fold change under setting [2] was 1.03. For the same compound, the cell count under setting [3] was 4860 and the cell count under setting [4] was 5710.

In the case of `C[C@@H](O)CCC[C@H](O)/C=C/C1=C(C/C=C\CCCC(=O)O)C(=O)CC1`, the fold change was 0.915 (inactive) under setting [1] and 1.31 under setting [2]. For the same compound, the cell count by setting is: under setting [3], 5730; under setting [4], 6260.
